Source: PubChem BioAssay AID1347417 (National Center for Advancing Translational Sciences (NCATS), 2020)
In all, about 120,000 compounds went through this assay and about 5,300 (4.4%) were called active. Roughly 22% stayed inconclusive and do not appear here. Calls follow the shape of the dose curve; as a rule, active = well fitted inhibition curve with a large enough effect; inconclusive = small, poorly fitted or top-dose-only effect; inactive = no such curve, though single readings can be large or run the other way. Only a selection was taken, and actives are over-represented in it overall.

Assay: qHTS Primary assay for Inhibitors of Plasmodium falciparum Dd2 growth in vitro; also: nearly all actives have a fitted effect of over 65% in size;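 as to activity, negative = inhibition: plate controls were DMSO vehicle for no effect and reference drug for full effect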
Settings: P. falciparum Dd2 growth, SYBR Green, 72 h; series mostly up to 28.9 µM; activity, negative = inhibition: at the top concentration
In short: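 Readout: SYBR Green fluorescence, 485 nm excitation, 535 nm emission, after ~16 h lysis at 37C. Before that, Dd2-infected red cells (2.5% hematocrit) grew 72 h with compound, 29 uM top final concentration.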
Potency is read from the fitted curve at half-maximal effect.

Structure (SMILES)	activity, negative = inhibition	outcome	Potency
COc1ccc(Cn2ccnc2SCC(=O)Nc2ccc3c(c2)OCO3)cc1		inactive	
Cc1ccc(Nc2nnc(-c3ccc(C)c(S(=O)(=O)N4CCCCC4)c3)c3ccccc23)cc1	-8.84% (inactive)		
COCCNS(=O)(=O)c1cc(-c2nn3c(C)nnc3c3ccccc23)ccc1C	-3.2% (inactive)		
COC[C@H]1CCCN1Cc1nc(C2(O)CCN(CC3CCCCC3)CC2)cs1			10 µM (active)
COCCN1C(=O)[C@H]2CN(Cc3ccsc3)C[C@H]2C1=O	16.4% (inactive)		
Cc1ccc(-c2nnc(Nc3ccc(OCC(N)=O)cc3)c3ccccc23)cc1S(=O)(=O)NCC1CCCO1 (centres undefined)			1.12 µM (active)
O=C(c1ccncc1)N1CCC(C2CCN(Cc3cccc(F)c3F)CC2)C1 (centres undefined)	0.365% (inactive)		
Cc1ccc(S(=O)(=O)NC[C@H]2C[C@@H]3CCN2C[C@@H]3CN2CCN(c3ncccn3)CC2)cc1	-25.5% (inactive)		
CCOc1ccccc1N(CC)C(=O)Nc1cn(C)c(=O)c2ccccc12		inactive	
CN1C(=O)[C@H]2CN(Cc3ccccc3Cl)C[C@H]2C1=O	-8.61% (inactive)		
CCc1nc(-c2cc(S(=O)(=O)N3CCN(c4ccc(OC)cc4)CC3)ccc2OC)no1	-2.1% (inactive)		
Cc1ccc(-n2c(=O)c3cccnc3n2CC(=O)NCc2ccc(F)cc2)cc1C	-19.7% (inactive)		
Cc1ccc(N(CC(=O)NCC(C)c2ccccc2)S(=O)(=O)N(C)C)cc1 (centres undefined)	24.7% (inactive)		
CCc1ccc(CNC(=O)C2CCN(c3nnc(C)c4c(C)n(-c5ccc(C)cc5)nc34)CC2)cc1			10 µM (active)
O=C(NCCc1ccccn1)C1CCCN(c2nc(-c3ccccc3)nc3c2CCC3)C1 (centres undefined)	-1.6% (inactive)		
CCOC(=O)N1CCc2c(sc(NCc3cccc(F)c3)c2C(=O)Nc2ccccc2OCC)C1			4.47 µM (active)
O=C(Nc1ccc(F)cc1F)c1ccc2c(c1)n(Cc1cccc(F)c1)c(=O)c1ccnn12	-5.91% (inactive)		
Cc1ccc(Cc2ccccc2C(=O)N2C[C@@H](CN(C)CCO)[C@@H](CO)C2)cc1	-19.7% (inactive)		
CC(C)(C)c1csc(NC(=O)C[C@H]2NC(=O)c3ccccc3NC2=O)n1		inactive	
CCC(C)N1CCN(C(=O)CCc2ccc3c(c2)CN(C(=O)C2CC2)CCO3)CC1 (centres undefined)	-3.36% (inactive)		
CN(C)C[C@@H]1CN(C)C[C@H]1NC(=O)C1CCC1	32.2% (inactive)		
CC1CCC2(CC1)OCC(C(=O)NCc1ccc3c(c1)OCO3)N2C(=O)c1ccccc1F (centres undefined)		inactive	
COc1ccccc1C(=O)N1CCCN(CCc2ccccc2)c2ccccc21			11.2 µM (active)
Cc1cc(C(=O)N2CCCCCCn3c(nnc3-c3ccc(F)cc3)CC2)nn1C	-22.6% (inactive)		

Structure (SMILES)	activity, negative = inhibition	outcome	Potency
Cc1ccc(-c2nc(N3CCOCC3)cc3c2CN(Cc2cnn(C)c2)C3=O)cn1		inactive [at 44.1 µM]	
COCCn1cc(CN2CCN(c3ccccc3F)CC2)ccc1=O	15.5% (inactive)		
Cc1ccc2cc(CCC(=O)O)c(=O)[nH]c2c1	9.25% (inactive)		
COc1nc2nc(CC3CC3)n(C)c2cc1-c1ccc(CO)cc1	-10.5% [at 44.1 µM] (inactive)		
C[C@H](C(=O)N1Cc2ccccc2CC2(CCN(Cc3ccncc3)CC2)C1)c1ccccc1			11.2 µM (active)
Cc1ccc(NC(=O)N2CC3CC(C2)[C@H]2CCCC(=O)N2C3)cc1F (some centres undefined)	-17.8% (inactive)		
Cc1oc2ccn(Cc3cccc(F)c3)c(=O)c2c1C(=O)NCc1cccnc1	-4.3% (inactive)		
COc1ccc(CNC(=O)c2cccc3c2CCN3C(=O)c2ccc(F)cc2)cc1OC		inactive	
CC[C@H]1CN(C(=O)Nc2ccccc2)CC[C@H]1CC(=O)Nc1ccccc1		inactive [at 44.1 µM]	
Cc1ccc(CN2CCCN(Cc3ccncc3)C(c3ccccc3)CC(=O)NCC2)s1 (centres undefined)			1 µM (active)
O=C(NCCn1ccn2nc(-c3ccc(F)cc3)cc2c1=O)c1ccco1		inactive	
CCC(CC)c1cc([C@H]2CN3CC[C@H]2C[C@@H]3CNS(=O)(=O)Cc2ccccc2)nc(-c2ccncc2)n1	-9.02% (inactive)		
CCOc1ccc(C(=O)N2CCN(CCc3ccccn3)CC2)cc1			2.82 µM (active)
CNC(=O)[C@@H]1CN(C(=O)c2ccc3ccccc3n2)C[C@H]1COC	0.257% (inactive)		
COc1ccc(CN2CCC3(COc4ccccc4C(=O)N3)C2)cc1 (centres undefined)	-14.8% (inactive)		
CCOC(=O)c1ccc(NC(=O)Cn2ccn3nc(-c4ccccc4)c(CO)c3c2=O)cc1	-13.6% (inactive)		
CCN(CC)CCCNC(=O)c1cn(C)c2ccc(S(=O)(=O)N(C)C3CCCCC3)cc2c1=O	62% (inactive)		
CCN(CC)C(=O)C(NC(=O)c1ccc(OC)cc1)C1CCN(C(=O)c2ccc(F)cc2)CC1 (centres undefined)		inactive	
O=C(NCc1ccccc1)[C@H]1CN2CCC1C[C@@H]2Cn1cc(-c2ccc(F)cc2)nn1 (some centres undefined)	-7.01% [at 44.1 µM] (inactive)		
Cc1cc(Nc2cccc(C(F)(F)F)c2)nc2ccc(NC(=O)c3ccc(=O)[nH]c3)cc12			3.98 µM (active)
CS(=O)(=O)N1CCCN(C(=O)Cc2cccc(F)c2)CCNC(=O)CC1c1ccccc1 (centres undefined)	-1.53% (inactive)		
COc1ccc(N2CCN(C(=O)COc3ccc(NC(C)=O)cn3)CC2)cc1	-22.7% (inactive)		
Cc1ccc(CNC(=O)c2ccc3c(c2)N(C)C2CCCCN2C3=O)cc1C (centres undefined)	-21.7% (inactive)		
CCn1c(CN2CCC(C)CC2)nc2cc(NC(=O)c3ccccc3[N+](=O)[O-])ccc21			11.2 µM (active)

Structure (SMILES)	activity, negative = inhibition	outcome	Potency
CCc1ccc(NC(=O)N2CCCC(Cn3cnc4cccnc43)C2)cc1 (centres undefined)		inactive	
CCOc1ccc(NC(=O)Cn2c(-c3ccc(F)cc3)nc(C)cc2=O)cc1	-11.4% (inactive)		
CC(C)C(=O)N1CCOc2ccc(CN3CCc4ccccc4C3)cc2C1		inactive	
CO[C@H]1[C@H](NC(=O)c2cnc3ccccc3c2)c2ccccc2C12CCNCC2	-5.04% (inactive)		
Clc1ccc(-c2nnc3n2CCN(Cc2cccc4ccccc24)C3)cc1	5.45% (inactive)		
Cc1ccsc1CN1CCCCCNC(=O)[C@@H]2CCC[C@@H]21	-7.66% (inactive)		
COCCNC(=O)[C@@H]1C[C@@H](O)CN1C1CCN(C(=O)CCc2ccccc2)CC1	21.1% (inactive)		
COc1ccc(C2Cn3nnc(-c4nc(-c5ccc(OC(C)C)cc5)no4)c3CO2)cc1 (centres undefined)		inactive	
COc1ccc(-c2cc(-c3ccccc3)nc3c2COc2ccc(Cl)cc2-3)cc1		inactive; activator; fitted 0.4467 uM	
COc1cc2c(cc1Oc1cccc(N(C)C)c1)NC(=O)C21CCN(Cc2ccccn2)CC1		inactive	
CCCCS(=O)(=O)c1oc(-c2cccs2)nc1S(=O)(=O)c1ccccc1			10 µM (active)
N#Cc1cccc(NC(=O)NC[C@H]2C[C@@H]3CCN2C[C@@H]3CN2CCN(c3ncccn3)CC2)c1		inactive	
COc1ccc(C(=O)N2c3ccccc3CC2c2nc(C(C)C)no2)c(OC)c1 (centres undefined)	4.25% [at 5.79 µM] (inactive)		
COc1ccc2[nH]c3c(c2c1)CCNC31CCN(C(=O)c2ccnn2C)CC1		inactive	
N#Cc1ccccc1NC(=O)c1cc2n(n1)CC(c1ccc(Br)cc1)OC2 (centres undefined)	-17% (inactive)		
COc1cccc(NC(=O)CN2C(=O)c3ccccc3Sc3ncccc32)c1	-15.6% (inactive)		
O=C(c1cc2cccnn2n1)N1CCOCC1	12.2% [at 44.1 µM] (inactive)		
O=C(NC1CCCc2c1[nH]c1ccc(F)cc21)c1n[nH]c2c1CCCC2 (centres undefined)	-5.89% (inactive)		
O=C(NCCc1noc(C2CC2)n1)c1ccc2c(c1)OCO2	19.1% (inactive)		
O=C(c1ccoc1)N1CCC(N2CC3CC(C2)[C@H]2CCCC(=O)N2C3)CC1 (some centres undefined)	-7.89% (inactive)		
COc1ccc(-c2cc(N3CCC(NC(=O)c4ccoc4)CC3)n[nH]2)cc1			0.794 µM (active)
CCCn1c2ccccc2c2cnn(CC(=O)NCCCOC(C)C)c(=O)c21		inactive	
CC(C)CC(=O)NCC(c1ccc2c(c1)OCO2)N1CCN(c2ccc(F)cc2)CC1 (centres undefined)			10 µM (active)
C[S+](=O)([O-])N1CC2ON=C(C(=O)N3CCCC3)C2C1 (centres undefined)	10.8% [at 44.1 µM] (inactive)		

Structure (SMILES)	activity, negative = inhibition	outcome	Potency
CCS(=O)(=O)N1CCC2(CC1)CC(N1CCN(C(C)C)CC1)CCO2 (centres undefined)	12% (inactive)		
CN1Cc2c(cc(N3CCOCC3)nc2-c2cccc(F)c2)C1=O		inactive [at 44.1 µM]	
CN1c2cc(C(=O)N3CCC(C(N)=O)CC3)ccc2C(=O)N2CCCCC21 (centres undefined)	24.1% (inactive)		
O=C(Cc1cccs1)NC1CCCN(c2cc(-c3ccccc3)[nH]n2)C1 (centres undefined)		inactive	
COc1cccc(NC(=O)c2c(OC)cc(=O)n3c2CCCC3)c1	29.4% (inactive)		
O=C(NC(C(=O)N1CCCCC1)C1CCN(C(=O)c2ccc(Cl)cc2)CC1)c1ccccc1 (centres undefined)			5.01 µM (active)
Cc1cccc(-c2nc3cnccn3c2NCCC(=O)N2CCCCCC2)c1	-0.961% (inactive)		
Oc1ccccc1CNC1(Cc2cc(CN3CCOCC3)on2)COC1	14% [at 44.1 µM] (inactive)		
O=C1NCCOCCN(C(=O)Nc2ccccc2)[C@@H]2CCCC[C@H]12	40.6% (inactive)		
CCOc1ccc2c(n1)CCN(C(=O)C(C)C)C2	7.45% (inactive)		
Cc1ccccc1NC(=O)N1CCC(CCNC(=O)c2ccoc2)CC1	2.98% (inactive)		
CCC1=Nc2cc(C(=O)NCCCOC(C)C)ccc2Sc2ccc(C)cc21			12.6 µM (active)
CCC(CC)C(=O)N[C@@H](Cn1cc(-c2ccccc2F)c(=O)[nH]c1=O)C(=O)O	-2.36% [at 44.1 µM] (inactive)		
O=C(Cc1ccccc1)N1[C@H]2CC[C@@H]1c1cnc(-c3ccc(F)cc3)nc1C2		inactive	
CSc1ccccc1NC(=O)CCS(=O)(=O)c1nc(-c2cccs2)cc(C(F)(F)F)n1		inactive	
O=C(Cn1nc(-c2ccccc2)n(CCc2ccccc2)c1=O)NC1CC1	-4.11% (inactive)		
O=C(CCS(=O)(=O)c1cc(Br)cc2c1N(C(=O)C1CC1)CC2)Nc1ccc(C(F)(F)F)cc1			1.12 µM (active)
COc1cc2c(cc1Oc1cccc(N(C)C)c1)NC(=O)C21CCN(c2cnccn2)CC1			0.891 µM (active)
COCCNC(=O)c1ccc2c(c1)N=C(C)c1cc(C)ccc1S2		inactive	
Cc1ccc(NC(=O)C(=O)NCC(c2cccnc2)N2CCOCC2)cc1 (centres undefined)	6.96% (inactive)		
Cn1cc(CN2CCN(Cc3ccccc3)CC2)ccc1=O	13.6% (inactive)		
Cc1ccc(NC(=O)Cn2c(-c3ccc(Cl)cc3)nc(C)c(CCO)c2=O)cc1C	-20.1% (inactive)		
